RORgamma inh: qHTS for inhibitors of ROR gamma transcriptional activity | Potency, µM (series often up to 53.6 µM), actives largely listed as inhibitors | hit rate 5.4% among 310,000 | Drosophila S2 Gal4-RORgamma UAS-luciferase reporter, 20 h; also: nearly all actives have a fitted effect of over 60% in size
Target sequence (P51450 whole entry, looked up, the tested form may be a part): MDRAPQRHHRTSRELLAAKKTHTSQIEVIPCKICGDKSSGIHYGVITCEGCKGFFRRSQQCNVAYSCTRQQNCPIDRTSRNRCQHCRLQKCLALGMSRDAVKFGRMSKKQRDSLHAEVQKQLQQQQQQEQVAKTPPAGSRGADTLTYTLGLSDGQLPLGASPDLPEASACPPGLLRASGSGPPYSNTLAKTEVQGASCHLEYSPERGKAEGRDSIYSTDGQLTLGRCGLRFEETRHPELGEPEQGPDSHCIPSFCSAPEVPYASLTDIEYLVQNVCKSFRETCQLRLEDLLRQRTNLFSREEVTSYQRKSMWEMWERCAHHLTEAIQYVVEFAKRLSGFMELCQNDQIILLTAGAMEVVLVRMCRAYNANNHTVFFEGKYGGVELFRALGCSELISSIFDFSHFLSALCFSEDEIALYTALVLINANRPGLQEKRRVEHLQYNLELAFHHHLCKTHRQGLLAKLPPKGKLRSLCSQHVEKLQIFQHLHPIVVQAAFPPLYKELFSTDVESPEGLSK
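Read-out: Photinus luciferase luminescence; inhibitors lower reporter signal. Insect Schneider cells with Gal4-ROR gamma fusion under metallothionein promoter, UAS reporter; 700 uM final copper sulfate induction, 20 hr, ambient temperature.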
DT40 TDP1 CPT: qHTS for Inhibitors of human tyrosyl-DNA phosphodiesterase 1 (TDP1): qHTS in cells in presence of CPT. chicken DT40 Tdp1-/-;hTDP1 cells + 20 nM CPT, ATP luminescence, 48 h. Potency, µM (doses to about 46.2 µM), most hits filed as inhibitors. hit rate 12% among 420,000; also: nearly all actives have a fitted effect of over 55% in size
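Chicken DT40 Tdp1-/- cells stably complemented with human TDP1 were seeded at 400 cells/well in medium containing 20 nM camptothecin, exposed to pin-transferred compounds, and grown at 37 °C for at least 48 hr. Viability was read as ATP luminescence.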
TDP1 cell noCPT: qHTS for Inhibitors of human tyrosyl-DNA phosphodiesterase 1 (TDP1): qHTS in cells in absence of CPT. hit rate 15% among 420,000. DT40 Tdp1-/- hTDP1 cells, no CPT, ATP luminescence, 48 h. Potency, µM (doses to about 46.2 µM), most hits filed as inhibitors; also: nearly all actives have a fitted effect of over 55% in size
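DT40 Tdp1-/-;hTDP1 cells, no CPT (DMSO vehicle only), 400 cells/well; compounds pin-transferred; ≥48 hr, 37 °C; CellTiter-Glo 30 min RT dark, luminescence read.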
ALOX12 inh: Primary qHTS assay for inhibitors of human arachidonate 12S-lipoxygenase (ALOX12): Round 2; purified 12hLO, xylenol orange hydroperoxide absorbance; Potency, µM (doses to about 108 µM), usual class: inhibitors; hit rate 1.1% among 580,000; AID 1671190, 2021
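Purified human 12hLO at 150 nM in 25 mM Hepes, 0.01% Triton X-100, pH 7.0, preincubated 15 min at room temperature with compound. Reaction started with 40 uM arachidonic acid, 30 min at room temperature. Hydroperoxide measured by Fe-xylenol orange, 573/405 nm absorbance ratio.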
Gal4-VP16 FLuc: VP16 counterscreen qHTS for inhibitors of ROR gamma transcriptional activity. Drosophila S2 Gal4-VP16 UAS-luciferase, luminescence, 20 h. Potency, µM (titrated, usually from 53.6 µM), actives largely listed as inhibitors. hit rate 3.5% among 310,000;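 also: Gal4-VP16 expression switched on by copper sulfate through the metallothionein promoter; nearly all actives have a fitted effect of over 50% in size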
ELG1 DNA repair: qHTS screen for small molecules that inhibit ELG1-dependent DNA repair in human embryonic kidney (HEK293T) cells expressing luciferase-tagged ELG1. HEK293T ELG1-luciferase reporter, luminescence, 16 h; DNA damage induced by 5-fluorouridine. hit rate 2.3% among 330,000. Potency, µM (doses to about 46.1 µM), usual class: inhibitors; also: nearly all actives have a fitted effect of over 55% in size
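Overnight (16 hr) co-exposure of 2,000 cells/well to 5-fluorouridine and compound at 37 °C preceded detection. Luciferase was quantified via ONE-Glo luminescence; loss of signal denotes inhibition.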
A number is an active result; 0 = inactive; ? = inconclusive; - = not tested or not shown; [ ] = another dose, or the depositor's remark. A selection: hits, their analogues and other compounds. The true share with any hit is near 15%. Calls follow the shape of the dose curve; as a rule, active = well fitted curve in the direction sought with a large enough effect; inconclusive = small, poorly fitted or top-dose-only effect, or another doubt; inactive = no such curve, though single readings can be large; an effect the other way counts as inactive or inconclusive.

SMILES | RORgamma inh | DT40 TDP1 CPT | TDP1 cell noCPT | ALOX12 inh | Gal4-VP16 FLuc | ELG1 DNA repair
COc1ccc(-c2cc(OC(=O)c3cccc(Br)c3)c3c(C)oc(C)c3c(=O)c2)cc1 | - | - | - | 4.5µM | - | -
O=C(CN1C(=O)S/C(=C\c2ccc(F)cc2)C1=O)NC1C=CS(=O)(=O)C1 (configuration not stated) | 0 | 0 | 0 | 0 | 0 | ?
Cc1ccc(-c2cc(C(=O)N(Cc3ccco3)Cc3cccs3)no2)cc1 | - | - | - | 0 | - | -
O=C(C=C(O)c1ccc(Cl)cc1)C(=O)NNC(=O)C(O)(c1ccccc1)c1ccccc1 | - | 0 | ? | 14µM | - | -
O=C1COc2ccc(-c3ccoc3)nc2CN1Cc1ccc(C(F)(F)F)cc1 | - | - | - | 40µM | - | -
COc1cc(C(=O)NC(c2ccc(Cl)cc2)c2cc(Cl)c3cccnc3c2O)cc(OC)c1OC (configuration not stated) | - | 10µM | 5.2µM | 0 | - | -
Cc1ccc2c(C)c(CCC(=O)N3CCCCCCC3)c(=O)oc2c1 | - | - | - | 0 | - | -
CC(=O)c1cn(CCOc2ccc(F)cc2)c2ccccc12 | ? | 14.6µM | ? | 0 | ? | 0
O=C(Nc1ccc(C(=O)N2CCN(c3ccc(Cl)cc3)CC2)cc1)c1nsc2ccccc12 | - | ? | ? | 0 | - | -
Cc1cc(Nc2cccc(C(F)(F)F)c2)nc2ccc(NC(=O)Cc3ccc(Cl)cc3)cc12 | - | ? | 23µM | 0 | - | -
CCC(C)N(CCNC(=O)Cn1nc(Cc2cccnc2)c2ccccc2c1=O)Cc1ccco1 (configuration not stated) | - | - | - | 0 | - | -
COCCCNc1oc(-c2cccc(C)c2)nc1C#N | - | - | - | 0 | - | -
CCn1c(=S)[nH]c2scc(-c3cccs3)c2c1=O | 0.708µM | ? | ? | ? | 3.16µM | ?
O=C(Nc1ccccc1)C1CCCN1S(=O)(=O)c1ccc(Br)cc1 (configuration not stated) | 0 | ? | 0 | 0 | 0 | 0
O=C(c1ccc(Cn2ccc([N+](=O)[O-])n2)cc1)N1CCN(Cc2ccccc2)CC1 | 0 | 0 | ? | 0 | 0 | ?
Cc1ccc(-n2c(/C=C/c3c(C)n(C)c4ccccc34)nc3ccccc3c2=O)cc1 | - | 0 | 0 | 0 | - | -
O=C(COC(=O)/C=C/c1ccc2c(c1)OCO2)NCc1ccc(F)cc1 | - | 23µM | 21µM | 0 | - | -
COc1ccc(S(=O)(=O)c2cc(NS(=O)(=O)c3ccc(Cl)cc3)c(C)c(C)c2O)cc1 | - | 0 | 16µM | 0 | - | -
COc1cc(CNC(=O)c2ccc(NC(=O)N3CCCCc4ccccc43)cc2)cc(OC)c1OC | - | 18µM | 10µM | 0 | - | -
O=C(Nc1ccn2ccnc2n1)c1ccccc1OC(F)(F)F | - | - | - | 0 | - | -
COc1ccc(NC(=O)CSc2nc3c(c(-c4cccs4)c2C#N)CN(C)CC3)cc1OC | 0 | 29µM | ? | 0 | 0 | 0
Nc1nnc(SCc2ccc(Cl)cc2)s1 | ? | 0 | 0 | 0 | 0 | ?
CN1C(=O)/C(=C/c2ccccc2OCc2ccccc2F)NC1=S | 1.6µM | 0 | 0 | ? | 0 | 0
CN=c1scc(-c2ccco2)n1/N=C/c1ccc(O)c(O)c1 | 0.089µM | 4.6µM | 9.2µM | 40µM | 0.71µM | ?
CCn1c(CC(=O)Nc2ccc(F)cc2)nnc1SCC(=O)Nc1ccc2ccccc2c1 | - | - | - | 0 | - | -
CC(C)NC(=O)NC(=O)CN(C)C(C)C(C)(C)C (configuration not stated) | - | - | - | 0 | - | -
Cc1cccc(C)c1NC(=O)CN1CCN(c2ccc(C(F)(F)F)cn2)CC1 | - | 15µM | 12µM | 0 | - | -
CCC(C)N(CC(=O)Nc1cccc(C)c1C)C(=O)CN1CCCC(C(F)(F)F)C1 (configuration not stated) | - | - | - | 0 | - | -

Screening data: PubChem BioAssay, National Center for Advancing Translational Sciences (NCATS)
